Test results published in PubChem BioAssay AID488913 (National Center for Advancing Translational Sciences (NCATS), 2010).
Inconclusive results are not listed. Activity calls are given as the source filed them. Calls come from the whole dose curve; as a rule, active = well fitted inhibition curve with a large enough effect; inconclusive = small, poorly fitted or top-dose-only effect, or effect the other way; inactive = no such curve, though single readings can be large or run the other way.

assay: Confirmation Concentration-Response Assay for lipid storage modulators: for probe SAR; settings: Drosophila S3 cells, BODIPY lipid droplet fluorescence, 18-24 h; series mostly up to 46.1 µM
From the text: NIH Molecular Libraries Probe Production Centers Network [MLPCN] NIH Chemical Genomics Center [NCGC] MLPCN Grant: 1 R03 MH085686-01 Assay Submitter (PI): Beller, Mathias; Max-Planck-Institut fur Biophysikalische Chemie NCGC Assay Overview: Storing lipids as a reservoir for energy or the anabolism of elementary metabolites is a common feature of probably all cells and is conserved from bacteria to humans. The universal cellular lipid storage organelle is the so-called lipid storage droplet (LD). Although ubiquitous, LDs share a simple structure composed of a hydrophobic core that harbors the storage lipids, which is shielded by a droplet-specific phospholipid monolayer to which proteins are attached. The current model of LD biogenesis involves an incorporation of the lipid core into the membrane leaflets of the endoplasmic reticulum (ER) followed by a subsequent budding-like maturation of a LD, which ultimately pinches off. Once released, LD volume can increase by localized lipogenesis or fusion of existing droplets. Storage lipids are re-mobilized enzymatically by lipase activity. Lipase regulation in the adipocyte is heavily studied and involves multiple components including catecholamine signaling, the LD-associated proteins Perilipin and comparative gene identification-58 (CGI-58) and at least two lipases named hormone sensitive lipase (HSL) and adipocyte triglyceride lipase (ATGL). LD regulation outside of the adipocyte is poorly understood and only few components are known. However, there is an urgent need to learn more about ectopic fat depots as mislocalized storage of lipids, for example in the liver or muscle, is an eminent health problem associated with insulin resistance or the metabolic syndrome. We developed a laser-scanning cytometer assay to enable 1,536-well screening and combined the results of the small molecules screen with an RNAi database based on lipid storage.
We dispensed 4 uL of cells at 1.25 x 10^6 cells/mL into LoBase Aurora COC 1,536-well plates (black walled, clear bottom) with a bottle-valve solenoid-based dispenser (Aurora) to obtain 5,000 cells/well. Triacsin C (Sigma-Aldrich T-4540), an inhibitor of long-chain fatty acyl CoA synthetase that blocks synthesis of triglycerides, was used as a positive control for lipid under-storage. A total of 23 nL of compound solution of different concentrations were transferred to the assay plates using a Kalypsys pin tool equipped with a 1,536-pin array containing 10-nL slotted pins (FP1S10, 0.457-mm diameter, 50.8 mm long; V&P Scientific). One microliter of oleic acid (400 uM) was added, and the plate was lidded with stainless steel rubber gasket lined lids containing pinholes. After 18-24 h incubation at 24 degree Celsius and 95% humidity, 4 uL of the dyes BODIPY 493/503 (Molecular Probes) and the Cell Tracker Red CMTPX dye (Molecular Probes) were added to the wells to stain lipid droplets and enumerate cell number, respectively. Fluorescence was detected by excitation of the fluorophores with a 488-nm laser on an Acumen Explorer (TTP Lab Tech). The total intensity in channel 1 (500-530 nm) reflected lipid droplet accumulation. Cells were detected using channel 3 (575- 640 nm) with 5-um width and 100-um depth filters. The ratio of the total intensity in PMT channel 1 over total intensity of channel 3 was also calculated. Percent activity was computed relative to an internal control (100% inhibited lipid droplet deposition due to the presence of 20 uM Triacsin C), which was added to 32 wells/plate.

SMILES | Potency
O=C(O)CCc1ccc(NCc2cccc(Oc3ccccc3)c2)cc1 | inactive
COc1ccc(NC(=S)N2CCN(c3cccc(Cl)c3)CC2)c(OC)c1 | inactive
CCOc1ccc(CCNC(C)=O)cc1OCC | inactive
CCOC(=O)C1CCN(C(=O)C2(NC(=O)NCc3ccccc3)CCCCC2)CC1 | 4450 nM (active)
CC1(C)CCC(c2ccc(Cl)cc2)=C(CN2CCN(c3ccc(C(=O)NS(=O)(=O)c4ccc(N[C@H](CCN5CCOCC5)CSc5ccccc5)c(S(=O)(=O)C(F)(F)F)c4)cc3)CC2)C1 | 996 nM (active)
CCOC(=O)C1CCN(C(=O)C2(NC(=O)Nc3ccc(F)cc3F)CCCCC2)CC1 | 888 nM (active)
CCOc1ccc(CCNC(=O)c2cc3sccc3[nH]2)cc1OCC | 7910 nM (active)
CCOc1ccc(CCNC(=O)c2cc3sccc3n2C(C)C)cc1OCC | 99.6 nM (active)
CCOc1ccc(CCNC(=O)c2cc3sccc3n2CC)cc1OCC | 158 nM (active)
O=C(NC1CCCCC1)NC1(C(=O)N2CCCC2)CCCCC1 | inactive
O=C(NC1CCCc2c1cnn2-c1ccc(F)cc1F)c1ccsc1 (stereo not given) | 31.5 nM (active)
O=C(NC1CCCc2c1cnn2-c1ccc(F)cc1F)c1ccccc1 (stereo not given) | 56 nM (active)
O=C(NC1CCCc2c1cnn2-c1ccc(F)cc1F)c1cnsn1 (stereo not given) | 499 nM (active)
COc1ccc(CCNC(=O)c2cc3sccc3n2Cc2ccccc2)cc1OC | 315 nM (active)
CCOc1ccc(CCNC(=O)c2cc3sccc3n2Cc2cccnc2)cc1OCC | 353 nM (active)
CC(C)(C)OC(=O)N1CCCCC1C(=O)NC1CCCc2c1cnn2-c1ccc(F)cc1F (stereo not given) | inactive
CCOc1ccc(CCNC(=O)CN(C)C)cc1OCC | inactive
O=C(NC1CCCc2c1cnn2-c1ccc(F)cc1F)C1CC1 (stereo not given) | 1580 nM (active)
O=C(NC1CCCc2c1cnn2-c1ccc(F)cc1F)c1c(F)cccc1Cl (stereo not given) | 3530 nM (active)
Cc1ccc(-n2ncc3c2CCCC3NC(=O)c2c(F)cccc2F)cc1C (stereo not given) | 158 nM (active)

SMILES | Potency
O=C(NC1CCCc2c1cnn2-c1ccc(F)cc1F)c1ccc(F)cc1 (stereo not given) | 445 nM (active)
O=C(NC1CCCc2c1cnn2-c1ccc(F)cc1F)c1ccncc1 (stereo not given) | 9960 nM (active)
O=C(Cc1cccs1)Nc1nc(-c2ccc3c(c2)CCC3)cs1 | inactive
CCOc1ccc(CCNC(=O)Cc2ccccc2)cc1OCC | inactive
CCOc1ccc(CCNC(=O)c2cc3sccc3n2CC=C(C)C)cc1OCC | 79.1 nM (active)
O=C(NC1CCCc2c1cnn2-c1ccc(F)cc1F)C1CCCCC1 (stereo not given) | 4990 nM (active)
CCOC(=O)C1CCN(C(=O)C2(NC(=O)Nc3ccccc3Cl)CCC2)CC1 | 2810 nM (active)
CCOc1ccc(CCNC(=O)c2cc3sc(CC)cc3n2C)cc1OCC | 1220 nM (active)
Cc1ccc(-c2cnc(SCC(=O)Nc3nccs3)n2Cc2ccco2)cc1 | inactive
Cc1nc(SC(C)C(=O)Nc2nc(-c3ccccc3)cs2)n(CC2CCCO2)c1C (stereo not given) | 4450 nM (active)
CCOc1ccc(CCNC(=O)c2cccs2)cc1OCC | inactive
CCOC(=O)C1CCCN(C(=O)C2(NC(=O)Nc3ccc(F)cc3F)CCCCC2)C1 (stereo not given) | inactive
O=C(NC1CCCc2c1cnn2-c1ccccc1F)c1cccc2nccnc12 (stereo not given) | 2740 nM (active)
CCOc1ccc(CCNC(=O)c2cc3sccc3n2C)cc1OCC | 499 nM (active)
CCn1c(C(=O)NCCc2ccc(OC)c(OC)c2)cc2sccc21 | 3970 nM (active)
CCOc1ccc(CCNC(=O)c2cc3sc(Cl)cc3n2CC)cc1OCC | 2230 nM (active)
Cc1cc(SCc2sc(-c3ccc(C(F)(F)F)cc3)nc2C)ccc1OCC(=O)O | inactive
COc1ccc(-n2ncc3c2CCCC3NC(=O)c2cnc(C)cn2)cc1 (stereo not given) | 1580 nM (active)
Cn1c(=O)n(-c2ccc(C(C)(C)C#N)cc2)c2c3cc(-c4cnc5ccccc5c4)ccc3ncc21 | 1120 nM (active)
O=C(NC1CCCc2c1cnn2-c1ccc(F)cc1F)c1ccc[n+]([O-])c1 (stereo not given) | inactive
